This is a sample that favours compounds with a hit; in the whole collection about 11% have one here.
VDR inhibitor: Inhibitors of the vitamin D receptor (VDR): qHTS | Vitamin D3 receptor (Homo sapiens), P11473 | VDR-SRC2-3 peptide fluorescence polarization, 2 h | Potency, µM, most hits filed as inhibitors | 400,000 compounds, 0.93% hits | AID 504847, 2011
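After 23 nl compound addition and a short centrifugation, plates sat for 2 hours at ambient temperature; polarization of fluorescence then indicated loss of VDR binding to peptide SRC2-3.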
PLK1 PBD inh: qHTS for Inhibitors of PLK1-PDB (polo-like kinase 1 - polo-box domain): Primary Screen; Plk1 PBD binding of FITC phosphopeptide, fluorescence polarization; Potency, µM, usual class: inhibitors; 360,000 compounds, 2.8% hits; further: series mostly up to about 57 µM; nearly all actives have a fitted effect of over 65% in size
HP1b chromo inh: HTS for Inhibitors of HP1-beta Chromodomain Interactions with Methylated Histone Tails. Chromobox protein homolog 1 (Homo sapiens), P83916. AlphaScreen HP1-beta / biotin-H3K9me3 peptide binding. Potency, µM (top dose mostly 114 µM), usual class: inhibitors. 390,000 compounds, 0.56% hits; further: nearly all actives have a fitted effect of over 70% in size
Target sequence (P83916 whole entry, looked up): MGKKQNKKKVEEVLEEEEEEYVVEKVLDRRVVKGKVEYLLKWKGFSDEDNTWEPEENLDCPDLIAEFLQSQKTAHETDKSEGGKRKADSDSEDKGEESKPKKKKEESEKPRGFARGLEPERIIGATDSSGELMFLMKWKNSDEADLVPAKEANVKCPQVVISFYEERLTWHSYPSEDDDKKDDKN
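Compound inhibition of the preformed complex between 50 nM HP1-beta and 50 nM biotinylated H3K9me3 peptide was read by AlphaScreen. Buffer was PBS pH 7.4 with 0.01% Tween-20. Incubations ran 30 min at room temperature, with 10 ug/mL donor/acceptor beads.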
JMJD2A Tudor: qHTS Assay for Inhibitors of JMJD2A-Tudor Domain | Lysine-specific demethylase 4A (Homo sapiens), O75164 | AlphaScreen JMJD2A-Tudor / H3K4me3 peptide binding | Potency, µM (highest dose often 114 µM), most hits filed as inhibitors | 390,000 compounds, 4.4% hits | AID 504339, 2011; further: nearly all actives have a fitted effect of over 50% in size
BAZ2B inh: qHTS Assay for Inhibitors of BAZ2B. Bromodomain adjacent to zinc finger domain protein 2B (Homo sapiens), Q9UIF8. AlphaScreen BAZ2B-H3K14Ac peptide displacement. Potency, µM (highest dose often 114 µM), usual class: inhibitors. 360,000 compounds, 4.4% hits. AID 504333, 2011; further: nearly all actives have a fitted effect of over 60% in size
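In this displacement format the biotinylated H3(5-23) peptide acetylated at Lys14 serves as ligand at 50 nM, with BAZ2B at 50 nM in PBS pH 7.4 containing 0.01% Tween-20. Donor and acceptor beads are 10 ug/mL final.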
G9a block: qHTS Assay for Inhibitors of Histone Lysine Methyltransferase G9a. Potency, µM (highest dose often 102 µM), actives largely listed as inhibitors. AID 504332, 2011. 350,000 compounds, 8.8% hits. G9a H3K9 monomethylation, AlphaScreen, 2 h. Histone-lysine N-methyltransferase EHMT2 (Homo sapiens), Q96KQ7; further: nearly all actives have a fitted effect of over 75% in size
Target sequence (Q96KQ7 913-1193 limits assumed): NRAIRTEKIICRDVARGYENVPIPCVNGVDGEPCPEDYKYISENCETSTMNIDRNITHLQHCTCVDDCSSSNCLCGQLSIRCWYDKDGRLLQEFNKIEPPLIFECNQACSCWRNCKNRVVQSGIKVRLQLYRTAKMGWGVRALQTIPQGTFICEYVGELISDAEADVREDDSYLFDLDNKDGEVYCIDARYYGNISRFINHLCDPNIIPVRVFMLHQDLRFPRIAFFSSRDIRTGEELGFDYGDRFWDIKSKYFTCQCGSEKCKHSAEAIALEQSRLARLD
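Step 1: enzyme (final 20 nM) with compound, 15 min RT. Step 2: substrate peptide 500 nM and SAM 20 uM, 2 h RT. Step 3: anti-H3K9me1 antibody and AlphaScreen beads, 10 min, then plate read.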
Large screens that a line does not name were inactive. The call rests on the fitted dose curve; in most records, active means well fitted curve in the direction sought with a large enough effect; inconclusive means small, poorly fitted or top-dose-only effect, or another doubt; inactive means no such curve, though single readings can be large; an effect the other way counts as inactive or inconclusive.

CC(OC(=O)c1ccc2c(c1)OCO2)C(=O)NC1CCCCC1 (stereo not drawn)	none (no result: VDR inhibitor, HP1b chromo inh, JMJD2A Tudor, BAZ2B inh, G9a block)
COc1ccc(-c2cc(C(F)(F)F)nc(SCC(=O)Nc3sc4c(c3C#N)CCC4)n2)cc1	PLK1 PBD inh inconclusive, G9a block 11µM
O=C(c1cc(COc2c(F)cccc2F)on1)N1CCN(C2CCCCC2)CC1	PLK1 PBD inh 24µM
CCC1CCCCN1C(=O)CSc1nnc(N)s1 (stereo not drawn)	none (no result: BAZ2B inh, G9a block)
COc1ccc(OC)c(NC(=O)Nc2nnc(N3CCC(C)CC3)s2)c1	JMJD2A Tudor inconclusive, BAZ2B inh inconclusive, G9a block 50µM
COc1ccc(S(=O)(=O)N(CCc2ccccc2)CC(=O)O)cc1	none
COc1ccc(S(=O)(=O)N2CCN(C3CCCC(C)C3)CC2)cc1 (stereo not drawn)	HP1b chromo inh 45µM, JMJD2A Tudor 1.3µM, BAZ2B inh 18µM, G9a block 7.1µM
Cc1cc(Nc2cccc(F)c2)n2nc(-c3ccco3)nc2n1	none (no result: PLK1 PBD inh)
COc1cccc(/C=C/c2nc(C#N)c(NC3CCCCC3)o2)c1	none (no result: PLK1 PBD inh)
CN1CCN(C(=S)NC(=O)c2cccc([N+](=O)[O-])c2)CC1	none
Cc1cccc(-n2c(C)cc(/C=C3\C(=N)N4N=C(CC(C)C)SC4=NC3=O)c2C)c1	none
CNC(=O)c1ccc(NC(=O)Cc2ccc(S(=O)(=O)N3CCOCC3)s2)cc1	G9a block 45µM
COc1cc(F)c(S(=O)(=O)N2CCN(S(=O)(=O)c3ccc4c(c3)OCCO4)CC2)c(F)c1	none (no result: VDR inhibitor, PLK1 PBD inh, HP1b chromo inh, BAZ2B inh, G9a block)
Cc1ccc(-c2ccc(/C=N\NC(=O)c3cc4c(ccc5ccccc54)o3)o2)cc1[N+](=O)[O-]	none (no result: G9a block)
COc1cc(NC(=O)Cn2c(=O)n(C(C)C)c(=O)c3oc4ccccc4c32)cc(OC)c1	none (no result: PLK1 PBD inh)
O=C(NCC(c1cccnc1)N1CCN(c2ccc(F)cc2)CC1)c1ccccc1 (stereo not drawn)	none
COc1ccc(CCNC(=S)NC(=O)c2ccc(Br)cc2)cc1OC	BAZ2B inh 32µM
Cc1ccc(-n2c(C)cc(C(=O)C(=O)Nc3ccccc3)c2C)c(C)c1	none (no result: PLK1 PBD inh)
Fc1ccc(-c2csc(=Nc3cccc(C(F)(F)F)c3)n2Cc2ccc3c(c2)OCO3)cc1	BAZ2B inh inconclusive, G9a block inconclusive (no result: PLK1 PBD inh)
Cc1sc(/N=C/c2c(O)ccc3ccccc23)c(C#N)c1C	G9a block 10µM (no result: VDR inhibitor, PLK1 PBD inh, HP1b chromo inh, JMJD2A Tudor)
C=CCNC(=O)/C(C#N)=C\c1cc(Cl)c(O)c(OCC)c1	G9a block 11.2µM
CCN1CCN(c2ccc(S(=O)(=O)N3CCCCC3)cc2NC(=O)COc2cc(C)ccc2Cl)CC1	JMJD2A Tudor inconclusive, BAZ2B inh 79µM, G9a block 10µM
Oc1c(C(Nc2cccc(C(F)(F)F)c2)c2cccnc2)ccc2cccnc12 (stereo not drawn)	VDR inhibitor inconclusive, HP1b chromo inh inconclusive, JMJD2A Tudor 56µM, BAZ2B inh 20µM, G9a block 8.9µM
CCCC12CN3CC(CCC)(CN(C1)C3c1ccccc1)C2=O (stereo not drawn)	none (no result: PLK1 PBD inh)
COc1ccc(C)cc1NC(=O)CN1CCCN(S(=O)(=O)c2ccc(Br)cc2)CC1	none
NC(=O)CC[C@H](NC(=O)c1ccc(F)cc1)C(=O)OCC(=O)NCc1ccc(F)cc1	VDR inhibitor 70.8µM, PLK1 PBD inh inconclusive, JMJD2A Tudor 14.1µM
Nc1nc(-c2ccc3c(c2)OCCO3)c(CC(=O)O)s1	none (no result: G9a block)
CN(C)c1ccc(C(c2nnnn2C(C)(C)C)N2CCc3ccccc3C2)cc1 (stereo not drawn)	BAZ2B inh inconclusive, G9a block 39.8µM (no result: VDR inhibitor, PLK1 PBD inh, HP1b chromo inh, JMJD2A Tudor)
NCCC[C@@H](CC(=O)N[C@@H]1CCNC[C@H]1C(=O)N[C@H](CC(=O)N[C@@H](CCC(=O)O)CC(=O)O)Cc1ccccc1)NC(=O)C[C@H](CO)NC(=O)[C@@H]1CCCC[C@H]1N	none (no result: PLK1 PBD inh, HP1b chromo inh, JMJD2A Tudor, BAZ2B inh, G9a block)
Cc1ccc(O)c(N=Cc2ccc(C)s2)c1	none
Cn1c(C(=O)NCCCN2CCN(c3ccccc3F)CC2)cc2c(=O)n(C)c3ccccc3c21	JMJD2A Tudor inconclusive, G9a block 50µM
Cc1c(/C=C(\CC(=O)O)c2nc3ccccc3s2)cc(C#N)n1C	VDR inhibitor inconclusive, PLK1 PBD inh 27µM, G9a block inconclusive
CCOC(=O)c1c(CN2CCN(CCO)CC2)n(-c2ccccc2)c2cc(Br)c(O)cc12	G9a block inconclusive
CCOC(=O)N1CCC(NC(=O)c2cnn(-c3ccc(C)cc3C)c2C2CCN(C(=O)OC(C)(C)C)CC2)CC1	none (no result: PLK1 PBD inh)
